For 14 compounds, inhibition results are on record in PubChem BioAssay.

Broadly, the inhibition is the drop in the measured response relative to a control, in per cent.

Molecules are shown by their SMILES. Unmarked numbers belong to inactive results. No rule for the calls is given here.

The target in the assay is L-lactate dehydrogenase (Plasmodium falciparum (isolate CDC / Honduras)) (UniProt Q27743). Briefly: PfLDH activity inhibition – cell lysate, 3D7 strain, counter-screen for P. falciparum growth inhibition project (AID 2304).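 Also: 0% = vehicle and 100% = reference inhibitor.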 The note with it: P. falciparum 3D7 crude extract, LDH APAD/NBT absorbance; at 2 µM; active compounds read high.
Chain of L-lactate dehydrogenase (Plasmodium falciparum (isolate CDC / Honduras)) (Q27743 whole entry, looked up): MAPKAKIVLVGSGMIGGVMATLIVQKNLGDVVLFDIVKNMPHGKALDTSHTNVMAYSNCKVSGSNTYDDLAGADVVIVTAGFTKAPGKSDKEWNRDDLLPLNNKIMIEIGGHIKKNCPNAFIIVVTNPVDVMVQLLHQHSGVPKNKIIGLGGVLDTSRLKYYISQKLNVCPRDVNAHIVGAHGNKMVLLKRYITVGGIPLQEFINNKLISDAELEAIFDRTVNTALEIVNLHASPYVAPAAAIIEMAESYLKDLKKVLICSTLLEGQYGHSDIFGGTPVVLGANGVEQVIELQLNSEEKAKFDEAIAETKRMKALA
For `CC1(CCCCN2CCC(Oc3ccc(F)cc3F)CC2)C(=O)Nc2ccccc21` (centres undefined), the inhibition is -6%.
For `c1cc(CNC2CCCC2)cc(-c2ccc(CNc3ccc4ncccc4c3)cc2)c1`, the inhibition was -9%.
The value for `O=S(=O)(c1cc2ccccc2s1)N(CCC(O)(C(F)(F)F)C(F)(F)F)Cc1cccc(O)c1` was 0%.
For `CCC(C)CN1CCN(c2ccc(NC(=O)c3cccs3)cc2)CC1C` (centres undefined) the value was 1%; for `COc1ccc(Nc2nccc(N3CCC(NC(=O)C(C)c4ccc(Cl)cc4)C3)n2)cc1` (centres undefined), -4%.
The value for `O=C(/C=C/c1ccc(Cl)c(Cl)c1)NCCCCN1CCC(c2c[nH]c3ccccc23)CC1` was -2%; that for `N#Cc1cccc(NC(=O)Nc2ccc(-c3ccc(-c4nc5ccc(C(F)(F)F)cc5[nH]4)cc3)cc2)c1` was -2%.
Turning to `CCOc1ccc(-c2nonc2NC(=O)c2ccc(OC(C)C)cc2)cc1OCC`, the inhibition is -2%.
For `COc1ccccc1NC(=O)OC(COc1ccc(N)cc1)CN1CC=C(c2ccccc2)CC1` (centres undefined) the value was 3%; for `CCCCN1C(=O)C(c2ccccc2)(c2ccccc2)N=C1N`, 7%.
The value for `O=C(Nc1ccc(OC2CCN(Cc3ccc(F)cc3)C2)c(Cl)c1)c1ccc(F)cc1` (centres undefined) was -3%; that for `COc1cccc(Nc2c(C(N)=O)cnc3ccc(-c4ccc(S(C)=O)cc4)cc23)c1` (centres undefined) was 9%; that for `CN(Cc1ccccc1)C1CCCN(c2cc(NC(=O)c3cccs3)ccn2)C1` (centres undefined) was -1%.
The value for `C[C@H](Cc1ccc(S(=O)(=O)c2ccc(C[C@@H](C)NC[C@H](O)c3cccc(Cl)c3)cc2)cc1)NC[C@H](O)c1cccc(Cl)c1` was -9%.
